RE007 growth inh: less growth of the S. pombe RE007 Vpr strain; S. pombe RE007 Vpr strain, BacTiter-Glo ATP luminescence, 24 h; Potency, µM (top dose mostly 92.2 µM), actives largely listed as inhibitors; hit rate 0.21% among 360,000; AID 651644; active = well fitted falling curve with a large enough effect; inconclusive = small, poorly fitted or top-dose-only effect; inactive = no such curve, though single readings can be large or run the other way; note: nearly all actives have a fitted effect of over 50% in size
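Fission yeast RE007 carrying one integrated HIV-1 vpr copy, seeded at OD 0.01 in PMG+AL medium with 23 nL pinned compound. Grown 24 h at 30 degrees; viability read by BacTiter-Glo luminescence after 5 min.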
Tb PYK inh: inhibitors of Trypanosoma brucei pyruvate kinase; TbPYK enzyme, Kinase-Glo Plus ATP luminescence, 45 min; Potency, µM (top dose mostly 76.8 µM), most hits filed as inhibitors; AID 624173; Q57TT1; hit rate 0.12% among 410,000; note: nearly all actives have a fitted effect of over 50% in size
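Assay buffer: 50 mM TEA pH 7.2, 100 mM KCl, 10 mM MgCl2, 0.05% BSA, 0.01% Tween-20. Pyruvate kinase from T. brucei plus substrate met compound, then ADP (130 uM final). Luminescence was read post 45 min RT.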
LmPK inhibitor: blocks Leishmania mexicana pyruvate kinase activity; Q27686; purified LmPK, Kinase-Glo ATP luminescence, 1 h; Potency, µM (series often up to 57.5 µM), most hits filed as inhibitors; hit rate 0.37% among 290,000
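Screened at intermediate enzyme activity to detect both inhibitors and activators: LmPK at 0.1 nM, with a 0.5 nM enzyme column as activation reference. PEP 0.5 mM, ADP 0.1 mM; ATP detected by luminescence after 1 h.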
Shiga toxin inh: inhibitors of Shiga toxin in Vero cells. Vero cells, Shiga toxin protein synthesis inhibition reporter. inhibition, % at 38.7 µM. hit rate 9.2% among 290,000; in the data active = inhibition mostly above about 28%, no sharp cut-off; inactive = mostly below about 43%
FBPA Giardia inh: Giardia lamblia aldolase inhibition; A8B2U2; purified Giardia FBPA; Potency, µM (series often up to 59.6 µM), most hits filed as inhibitors; hit rate 0.71% among 290,000; AID 2451; note: nearly all actives have a fitted effect of over 55% in size
Target sequence (A8B2U2 whole entry, looked up): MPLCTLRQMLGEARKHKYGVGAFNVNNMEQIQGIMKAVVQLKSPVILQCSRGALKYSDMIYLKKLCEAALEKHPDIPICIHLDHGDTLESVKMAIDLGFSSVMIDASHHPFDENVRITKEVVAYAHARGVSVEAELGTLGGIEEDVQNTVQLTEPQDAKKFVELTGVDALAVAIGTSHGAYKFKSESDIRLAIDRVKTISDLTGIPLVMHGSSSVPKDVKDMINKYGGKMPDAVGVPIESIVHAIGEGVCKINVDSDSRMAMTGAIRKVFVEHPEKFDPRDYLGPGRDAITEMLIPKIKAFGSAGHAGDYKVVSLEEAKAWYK
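40 nM FBPA preincubated 10 min at RT with compound (up to 57.5 uM final), then substrate plus GAPDH/TPI/NAD/arsenate coupling and diaphorase/resazurin added. Fluorescence read after 20 min at RT, 525/598 nm.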
Cycloheximide cs: affects cycloheximide protein synthesis inhibition readout, counter-screen; cell reporter, cycloheximide protein synthesis inhibition counterscreen; hit rate 12% among 300,000; max response, %; in the data active = max response mostly above about 13%, no sharp cut-off; inactive = mostly below about 14%; note: read at 38.3 µM for the half of the compounds with a filed dose
A number is an active result; - = inactive; ? = inconclusive; . = no result shown; [ ] = another dose, or the depositor's remark. This is one part of a sample in which hits are shown more often than they occur. Unless noted, calls come from the whole dose curve; as a rule, active = well fitted curve in the direction sought with a large enough effect; inconclusive = small, poorly fitted or top-dose-only effect, or another doubt; inactive = no such curve, though single readings can be large; an effect the other way counts as inactive or inconclusive.

SMILES	RE007 growth inh	Tb PYK inh	LmPK inhibitor	Shiga toxin inh	FBPA Giardia inh	Cycloheximide cs
CCOc1cc(C(=O)NC(=S)Nc2ccc(Cl)c(C(=O)O)c2)cc(OCC)c1OCC	-	-	-	-	-	-
CC(=O)Cc1nsc(Nc2ccccc2)n1	-	-	-	-	-	-
O=C(Nc1nc2c(s1)CCCC2)c1cccs1	?	-	?	-	-	27
O=C(Cc1ccccc1)Nc1ccc(N2CCOCC2)cc1	-	-	-	46	-	28
CC(C)CC(CC(C)C)=NNC(=O)c1ccc2c(c1)OCO2	-	-	-	74	-	52
O=C(Nc1ccc2oc(-c3ccccc3)nc2c1)c1cc(-n2cnnc2)ccc1Cl	-	-	-	84	-	28
Cc1ccc(NC(=O)COC(=O)c2ccn(C)n2)cc1	-	-	-	-	-	20.0
C/C(=N\NC(=O)c1cccnc1)c1c(O)cc(C)oc1=O	-	-	-	34.0	-	21.0
Cc1[nH]n(-c2ccccc2)c(=O)c1C=NCc1ccco1	.	.	-	98	-	41
CCc1ccc(NC(=O)c2sc(-n3nc(C)c(CCC(C)C)c3C)nc2C)cc1	.	-	.	.	.	.
COc1ccccc1CCNC(=O)C(=O)c1cn(CC(=O)N2CCOCC2)c2ccccc12	-	-	-	80	.	61
CN(C)c1ccc(C=NN2C(=O)CSC2=S)c(Cl)c1	-	-	.	.	.	.
O=C(Nc1ncc(Cc2ccccc2)s1)c1cccs1	?	-	-	131.0	-	58.8
Cc1ccc(NC(=O)CCCc2ccccc2)c([N+](=O)[O-])c1	-	-	-	35	-	32
O=C(NCc1cc(C(F)(F)F)ccc1F)C1CCC(=O)N(C2CCCCCC2)C1 (stereo not given)	-	-	-	-	-	-
CCN(CC)S(=O)(=O)c1ccc2c(c1)nc(CN(C)C(=O)Nc1cccc(Cl)c1)n2C	.	-	.	.	.	.
CC(=O)c1ccc(NC(=O)c2cc3ccccc3o2)cc1	-	-	-	.	-	35
COCCn1c(C)cc(O)c(C(c2ccccc2)N2CCN(c3ccc(F)cc3)CC2)c1=O (stereo not given)	.	-	.	.	.	.
COc1cccc(NC(=O)CSc2nnc(Cc3cccn3C)n2-c2ccc(F)cc2)c1	-	-	-	29	-	19
CCCCS(=O)(=O)N1C2=NC(C(=O)OC)=C(C(=O)OC)[C@@H]3Nc4ccccc4[C@]23C[C@H]1C(=O)OC	.	.	-[11.5 µM]	.	-[12.9 µM]	.
Cc1ccc(N(CC(=O)Nc2ccc(C)c(F)c2)S(=O)(=O)c2c(C)n[nH]c2C)cc1	.	-	.	.	.	.
CCOc1ccc(C2C(C(=O)Nc3ccccc3)=C(C)Nc3nc(-c4ccccc4Cl)nn32)cc1OC (stereo not given)	.	-	.	.	.	.
Cc1nn(Cc2ccccc2Cl)c(C)c1NC(=O)c1noc2c1CCCCC2	-	-	-	-	-	21
CCc1nnc(NC(=O)c2c(OC)cccc2OC)s1	-	-	-	-	-	-
Cc1ccc(CSc2nc3ccc(NC(=O)CC(C)C)cc3s2)cc1	.	-	.	.	.	.
SMILES	RE007 growth inh	Tb PYK inh	LmPK inhibitor	Shiga toxin inh	FBPA Giardia inh	Cycloheximide cs
CC(=O)Nc1ccc2nc(N)sc2c1	-	-	.	.	.	.
Cc1ccc(NC(=O)CNc2ccc(Cl)cc2F)cc1	-	-	-	-	-	-
CCCN1CCN(CCCNC(=O)c2ccc3nc(N4CCC(C)CC4)sc3c2)CC1	-	-	-	47	-	33
CCn1c(=O)n(-c2ccc(F)cc2)c(=O)c2sc3ccccc3c21	.	-	.	.	.	.
COc1cc(/C=N/Nc2nncc3ccccc23)cc(OC)c1OC	.	-	-	87	-	39
O=C(Nc1nc2cc3c(cc2s1)OCO3)c1cccc(N2C(=O)CCC2=O)c1	-	-	-	50	-	25
CCOC(=O)C1CCN(C(=O)/C=C/c2ccc(OC)cc2)CC1	-	-	-	71	-	42
CC(C)(C)C1CCc2c(sc3c2C(=O)NC(c2ccco2)N3)C1 (stereo not given)	-	?	-	74	-	34
Cc1ccc(NC(=O)Cc2c(C(=O)O)c(C)cn2C)cc1Cl	.	-	.	.	.	.
CCOC(=O)c1c(C)[nH]c(C(=O)NNC(=O)c2ccccc2)c1C	-	-	-	89	-	31
NC(=O)c1c(NC(=O)CS(=O)(=O)c2ccc(Cl)cc2)sc2c1CCCC2	.	-[15.4 µM]	.	.	.	.
CC(=O)Nc1ccc(N=Cc2c(O)c(C(=O)Nc3ccccc3)cc3ccccc23)cc1	-	-	-	104	?	-
Cc1ccc(SCC(Cc2ccccc2)N2CCN(CC(C)C)CCC2=O)cc1 (stereo not given)	.	.	.	50	-	-
CCN(CC)C(=O)c1cccc(-c2ccc(OC)cc2)c1	-[3.69 µM]	.	-	48.7	-	24.8
CC1CCN(S(=O)(=O)c2ccc3nc(NCc4ccccc4)ccc3c2)CC1	.	-	.	.	.	.
COC(=O)N/N=C/c1ccc(-c2ccccc2Cl)o1	-	-	-	41	-	41
O=C(c1cc(COc2ccc(F)cc2Cl)on1)N1CC2C[C@@H]3CC1C[C@H](C2)C3	-	-	-	102	.	30
O=C(/C=C/c1ccc(Cl)cc1)Nc1nccs1	-	-	-	70	-	54
COc1cccc(/C(C)=N/NC(=O)c2cc(-c3cccnc3)nc3ccccc23)c1	-	-	-	-	-	-
Oc1ccc(Br)cc1-c1cc(-c2ccccc2Cl)[nH]n1	-	-	-	42	-	19
C=CCOC(=O)c1c(C)nc2cc3c(cc2c1C)OCO3	-	-	-	69	-	29
O=C(NCc1cccc2ccccc12)[C@H]1C[C@@H]1[C@H](NP(=O)(c1ccccc1)c1ccccc1)c1ccccc1	.	.	.	.	-	.
COc1ccc2[nH]c(=O)c(CN(Cc3ccccc3OC)Cc3nnnn3CC3CCCO3)cc2c1 (stereo not given)	-	-	-	-	-	-
CN(Cc1ccc(Cl)cc1)C(=O)c1ccc(S(=O)(=O)NCc2ccco2)cc1	-	-	.	.	.	.
CCOc1ccccc1NC(=O)c1ccc2ccccc2c1	-	-	-	.	-	23

Screens: PubChem BioAssay, National Center for Advancing Translational Sciences (NCATS)
